Source: the supplement of paper PMC12494721
Structures can show the parent of a compound that is named as a salt.

These molecules were tested on Klebsiella aerogenes DSM 30053 (assay: growth (OD595) fold change vs plate DMSO controls (fold change (ratio)); higher = more growth). Settings: incubation time: 27 h, anaerobic, 37 °C.
Procedure, shortened: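 The 96-well mGAM cultures had been kept anaerobic for 27 h at 37 °C before being shaken and read at 595 nm. Blank subtraction, compound background correction with 20 µM compound solutions in water, and a calibration factor of 5 turned the readings into OD. Growth is given as the fold change versus the median of plate DMSO controls. Fold changes above 1.5 were set to NA, and the values are means of 2 biological replicates.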

SMILES | growth
CC(=O)[C@H]1CC[C@H]2[C@@H]3CC=C4C[C@@H](O)CC[C@]4(C)[C@H]3CC[C@]12C [Pregnenolone] (20 µM) | 1
CC(C(=O)O)c1ccc(N2Cc3ccccc3C2=O)cc1 (stereo not given) [Indoprofen] (20 µM) | 0.973
Cc1cc(O)c(C(=O)N[C@@H](C(=O)N[C@@H]2C(=O)N3C(C(=O)O)=C(CSc4nnnn4C)CS[C@H]23)c2ccc(O)cc2)cn1 [Cefpiramide] (20 µM) | 0.61
CC(C)=CCC1C(=O)N(c2ccccc2)N(c2ccccc2)C1=O [Feprazone] (20 µM) | 1.01
COC(=O)C1=C(C)NC(C)=C(C(=O)OCCN(C)Cc2ccccc2)C1c1cccc([N+](=O)[O-])c1 (stereo not given) [Nicardipine hydrochloride] (20 µM) | 1.01
COCCOC(=O)C1=C(C)NC(C)=C(C(=O)OC(C)C)C1c1cccc([N+](=O)[O-])c1 (stereo not given) [Nimodipine] (20 µM) | 1.03
NS(=O)(=O)c1cc2c(cc1Cl)N=CNS2(=O)=O [Chlorothiazide] (20 µM) | 1.03
CC(Oc1ccccc1)C(=O)N[C@@H]1C(=O)N2[C@@H]1SC(C)(C)[C@@H]2C(=O)O (stereo not given in full) [Phenethicillin potassium salt] (20 µM) | 0.995
Cc1ccc(N(CC2=NCCN2)c2cccc(O)c2)cc1 [Phentolamine hydrochloride] (20 µM) | 0.871
CC1(C)O[C@@H]2C[C@H]3[C@@H]4C[C@H](F)C5=CC(=O)CC[C@]5(C)[C@H]4[C@@H](O)C[C@]3(C)[C@]2(C(=O)CO)O1 [Flurandrenolide] (20 µM) | 0.987
NS(=O)(=O)c1cc2c(cc1C(F)(F)F)NCNS2(=O)=O [Hydroflumethiazide] (20 µM) | 0.989
Nc1nc(/C(=C/CC(=O)O)C(=O)N[C@@H]2C(=O)N3C(C(=O)O)=CCS[C@H]23)cs1 [Ceftibuten] (20 µM) | 1.14
O=C(O)Cc1ccc(-c2ccccc2)cc1 [Felbinac] (20 µM) | 1.08
Nc1nnc(-c2cccc(Cl)c2Cl)c(N)n1 [Lamotrigine] (20 µM) | 0.986
Nc1nc(=O)c2nc(CNc3ccc(C(=O)N[C@@H](CCC(=O)O)C(=O)O)cc3)cnc2[nH]1 [Folic acid] (20 µM) | 0.988
Nc1ccc(S(=O)(=O)NC(=O)c2ccccc2)cc1 [Sulfabenzamide] (20 µM) | 1.05
CCC(=O)O[C@]1(C(=O)SCF)[C@H](C)C[C@H]2[C@@H]3C[C@H](F)C4=CC(=O)C=C[C@]4(C)[C@@]3(F)[C@@H](O)C[C@@]21C [Fluticasone propionate] (20 µM) | 1.03
CCOC(=O)[C@H](CCc1ccccc1)N[C@@H](C)C(=O)N1[C@H](C(=O)O)C[C@@H]2CCC[C@@H]21 [Ramipril] (20 µM) | 1.13
CO/N=C(\C(=O)N[C@@H]1C(=O)N2C(C(=O)OCOC(=O)C(C)(C)C)=C(/C=C\c3scnc3C)CS[C@H]12)c1csc(N)n1 [Cefditoren Pivoxil] (20 µM) | 1.03
NC[C@H]1O[C@H](O[C@H]2[C@H](O[C@@H]3O[C@H](CO)[C@@H](O)[C@H]3O)[C@@H](O)[C@H](N)C[C@@H]2N)[C@H](N)[C@@H](O)[C@@H]1O [Ribostamycin sulfate salt] (20 µM) | 0.972

SMILES | growth
Brc1c(NC2=NCCN2)ccc2nccnc12 [Brimonidine L-tartrate] (20 µM) | 0.999
O=c1[nH]cnc2c1ncn2[C@H]1CC[C@@H](CO)O1 [Didanosine] (20 µM) | 1.03
NS(=O)(=O)Cc1noc2ccccc12 [Zonisamide] (20 µM) | 0.994
CN(C)CCC(c1ccc(Cl)cc1)c1ccccn1 (stereo not given) [Chlorpheniramine maleate] (20 µM) | 0.719
OCC(O)CN1CCN(c2ccccc2)CC1 (stereo not given) [Dropropizine] (20 µM) | 1.02
CC(=O)[C@H]1CC[C@H]2[C@@H]3CCC4=CC(=O)CC[C@]4(C)[C@H]3CC[C@]12C [Progesterone] (20 µM) | 1.05
CC(C)(C)NC(=O)[C@@H]1CN(Cc2cccnc2)CCN1C[C@@H](O)C[C@@H](Cc1ccccc1)C(=O)N[C@H]1c2ccccc2C[C@H]1O [Indinavir sulfate] (20 µM) | 1.04
c1ccc2c(c1)CCCC2C1=NCCN1 (stereo not given) [Tetrahydrozoline hydrochloride] (20 µM) | 1.01
O=[N+]([O-])c1ccc(O)c2ncccc12 [Nitroxoline] (20 µM) | 0.522
COCC(=O)O[C@]1(CCN(C)CCCc2nc3ccccc3[nH]2)CCc2cc(F)ccc2[C@@H]1C(C)C [Mibefradil hydrochloride] (20 µM) | 1
Nc1nc(Cl)nc2c1ncn2[C@H]1C[C@H](O)[C@@H](CO)O1 [Cladribine] (20 µM) | 1.06
CN(CCOc1ccc(CC2SC(=O)NC2=O)cc1)c1ccccn1 (stereo not given) [Rosiglitazone hydrochloride] (20 µM) | 0.983
C[C@@H](O)[C@H]1C(=O)N2C(C(=O)O)=C(S[C@@H]3CN[C@H](C(=O)N(C)C)C3)[C@H](C)[C@H]12 [Meropenem] (20 µM) | 0.316
CNCCC=C1c2ccccc2C=Cc2ccccc21 [Norcyclobenzaprine] (20 µM) | 1.01
CCCCS(=O)(=O)N[C@@H](Cc1ccc(OCCCCC2CCNCC2)cc1)C(=O)O [Tirofiban hydrochloride] (20 µM) | 1.01
OC[C@H]1O[C@@H](n2cnc3cncnc32)[C@H](O)[C@@H]1O [Nebularine] (20 µM) | 1.01
CC1(C)S[C@@H]2[C@H](NC(=O)[C@H](N)c3ccccc3)C(=O)N2[C@H]1C(=O)O [Ampicillin trihydrate] (20 µM) | 0.91
Oc1ncnc2[nH]ncc12 [Allopurinol] (20 µM) | 0.974
CC(C)(C)c1ccc(C(=O)CCCN2CCC(OC(c3ccccc3)c3ccccc3)CC2)cc1 [Ebastine] (20 µM) | 1.01
CCOC(N)=O [Urethane] (20 µM) | 1.04
